Bioassay records: PubChem BioAssay, several laboratories
S1P3 antagonist – S1P3 receptor antagonists, primary screen, cell-based. CHO S1P3 NFAT-BLA reporter, FRET fluorescence, antagonist mode. inhibition, % at 4.98 µM. AID 485, 2006. Sphingosine 1-phosphate receptor 3 (Homo sapiens), Q99500. actives 0.27% (n = 170,000);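 active = inhibition above the plate cutoff, the mean inhibition of test wells on that plate plus 3 SD, cut at about 28% in these data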;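 also: cells challenged with S1P at its EC80 of 0.8 µM; blue over green emission ratio from cleaved BLA substrate after 4 h stimulation; 0% = S1P-stimulated wells and 100% = unstimulated DMSO-only wells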
Target sequence (Q99500 whole entry, looked up): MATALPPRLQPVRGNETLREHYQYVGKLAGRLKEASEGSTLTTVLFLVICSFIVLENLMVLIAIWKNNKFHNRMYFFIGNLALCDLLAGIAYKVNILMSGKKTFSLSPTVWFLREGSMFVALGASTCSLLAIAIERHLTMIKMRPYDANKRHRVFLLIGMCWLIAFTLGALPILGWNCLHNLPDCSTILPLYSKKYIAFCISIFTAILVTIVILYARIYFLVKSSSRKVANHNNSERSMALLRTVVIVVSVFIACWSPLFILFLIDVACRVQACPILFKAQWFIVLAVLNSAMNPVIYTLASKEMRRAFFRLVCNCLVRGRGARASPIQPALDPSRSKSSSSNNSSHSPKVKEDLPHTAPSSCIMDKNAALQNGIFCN
HSF-1 act – HSF-1 activators, primary screen, NIH3T3-HGL cells, MG132 stress, luminescence, single point | actives 1.7% (n = 300,000) | AID 504408, 2011 | activation, % at 9 µM | NIH3T3-HGL HSF-1 luciferase reporter, 8 h; 100% = twice DMSO control signal;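 active = mean replicate activation of at least 50% with a set share of replicates each reaching 50%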;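 also: 0% = median of the neutral control wells and 100% = twice that signal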
HSF1 inh – HSF1 inhibitors in luciferase reporter cells, primary screen, cell-based, NIH3T3, luminescence. AID 2098, 2009. NIH3T3-HGL HSE-luciferase, MG132-induced, luminescence 8 h; stronger effect = lower value. activity change, negative = inhibition, % at 7.5 µM (by protocol). actives 0.77% (n = 300,000);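 active = more than half of replicate wells show activity change below -50%, luminescence cut by over half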;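 also: luciferase reports HSF-1 transcriptional activity via heat shock element; 0% = median of DMSO wells and -100% = zero luminescence signal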
S1P4 antag – S1P4 receptor antagonists, primary screen, cell-based; Sphingosine 1-phosphate receptor 4 (Homo sapiens), O95977; S1P4-expressing cells, antagonist mode, reporter read-out; inhibition, % at 4.98 µM; actives 0.26% (n = 220,000); in the data active = inhibition above about 29%;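 also: 0% = wells stimulated with agonist and 100% = vehicle wells without agonist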
S1P4 agonist – S1P4 receptor agonists, primary screen, cell-based; actives 0.35% (n = 220,000); activation, % at 4.98 µM; Sphingosine 1-phosphate receptor 4 (Homo sapiens), O95977; S1P4-expressing cell line, agonist reporter assay; in the data active = activation above about 11%;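 also: 0% = DMSO vehicle and 100% = reference agonist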
Hsp70 act – Hsp70 transcriptional activators, primary screen, cell-based, HeLa, Hsp70 promoter luciferase, luminescence, 10 µM; HeLa Hsp70 promoter luciferase reporter; scaled: vehicle 0, proteasome-inhibitor control 100%; activation, % at 10 µM; actives 0.04% (n = 200,000);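 active = activation above the mean across all tested compounds plus 3 SD, cutoff set per campaign, cut at about 5.5% in these data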;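 also: 100% = MG132 at 30 µM as the positive control and 0% = DMSO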
The depositor's hits bear a star; . = not tested or not shown. Shown are actives, neighbours in structure and some others; about 2.9% of the full set was active somewhere.

SMILES	S1P3 antagonist	HSF-1 act	HSF1 inh	S1P4 antag	S1P4 agonist	Hsp70 act
Cc1ccc(NC(=O)CC(C)CC(=O)NCc2ccccc2)cc1Cl (stereo not given)	.	0	2	.	.	.
Cc1cc(C)c(C)c(S(=O)(=O)NCC(=O)Nc2ccc(F)cc2)c1C	.	1	-5	.	.	.
CCN(CC)c1ccc(/C=N/NC(=S)NCc2ccc(OC)cc2)cc1	-9	53*	22	-1	6	0
N#Cc1cc(O)c(-n2nnc3ccccc32)cc1C#N	-7	-4	3	-10	3	0
Nc1ccc(-c2nc3cc([N+](=O)[O-])ccc3o2)cc1	-22	58*	29	-11	-1	.
Cc1ccc(NC(=O)c2sc(Cl)nc2-c2ccccc2)cc1C	.	61*	26	-1	-3	0
COc1cc(C(=O)Sc2ccc(Cl)cc2)cc(OC)c1OC	.	79*	60	2	0	0
C=CCc1ccccc1OCC(O)CN1CCN(CCN2C(=O)c3cccc4cccc(c34)C2=O)CC1 (stereo not given)	8	61*	44	-19	10	0
CCOc1ccccc1NC(=S)NCc1ccco1	.	52*	20	-1	0	1
Cc1ccc(S(=O)(=O)N/N=C/c2c(C)nn(-c3ccccc3)c2C)cc1	.	-65	-54*	0	1	0
O=C(/C=C/Nc1ccc(F)cc1)c1ccc(Br)cc1	-15	65*	33	12	-2	0
CC(C)(C)C(=O)Nc1ccc(N=Nc2ccccc2)cc1	3	-80	-78*	0	0	-1
COc1ccc(CCNC(=O)CCSCc2ccccc2F)cc1OC	.	-6	-11	.	.	.
CC(C)[C@H](NC(N)=O)C(=O)NNC(=O)COc1cccc(C(F)(F)F)c1	-1	142*	88	-5	1	.
CCCOc1cccc(-c2cc(C(=O)NN)c3ccccc3n2)c1	-17	9	-11	14	1	0
Cc1cccc(NC(=O)CCC(=O)N/N=C/c2ccco2)c1	-4	-2	-3	-14	0	0
NS(=O)(=O)c1ccc(CCNc2ncnc3sccc23)cc1	-29	24	6	-35	4	0
Cc1cc(NC(C)c2ccccc2)n2ncc(-c3ccccc3)c2n1 (stereo not given)	.	11	16	.	.	.
Cc1ccc(SCCC(=O)N2CCC(C(N)=O)CC2)cc1	11	4	-6	-3	2	0
CCC(C(=O)OCC(=O)Nc1cc(Cl)cc(Cl)c1)c1ccccc1 (stereo not given)	-28	-16	-5	-14	1	0
CC1=NN(C(N)=S)C(=O)C1N=Nc1ccc(Cl)cc1Cl (stereo not given)	.	31	13	.	.	.
COc1ccc(-c2cn3cc(Cl)ccc3n2)cc1OC	24	64*	37	8	0	0
COC(=O)c1cn[nH]c1NC(=S)Nc1ccc(Cl)c(Cl)c1	.	-67	-60*	-10	1	0
COc1cccc(C(=O)Nc2ccc(NC(=O)C3CC=CCC3C(=O)O)cc2)c1 (stereo not given)	.	-64	-52*	.	.	.
CC1=C(C(=O)Nc2ccccc2)C(c2ccc(C)cc2)N=C(Nc2nc3ccccc3o2)N1 (stereo not given)	.	62*	38	-6	-2	0
SMILES	S1P3 antagonist	HSF-1 act	HSF1 inh	S1P4 antag	S1P4 agonist	Hsp70 act
CCN(CC)CCn1c2ccccc2c2nc3ccc([N+](=O)[O-])cc3cc21	-8	121*	89	-38	2	.
Cc1cc(NC(=O)Cc2cccs2)nn1CC(=O)NCc1ccco1	-30	4	-3	-3	-3	0
CCn1c(SCC(=O)N/N=C/c2ccc(OC)c(OC)c2)nc2ccccc21	.	.	.	-2	1	0
CC(=O)Nc1ccc(S(=O)(=O)Nc2ccc3c(c2)OCCO3)cc1Cl	24	3	-1	-10	1	.
Cc1ccc(N(CC(=O)N2CCN(c3ccccc3F)CC2)S(=O)(=O)c2c(C)noc2C)cc1	.	20	-3	.	.	.
COc1cccc(CNc2ccccn2)c1O	.	37	9	.	.	.
